Assay results reported in PubChem BioAssay (NCI).
This is part of a sample that, as a whole, favours compounds with a hit. Of some 79,000 tested, about 15% had one in any assay. Values without a mark were called inactive. Calls of active or inactive are those of the source. No stated cut-off is given here; in the data, active means growth inhibition above about 70%; inactive means the rest.

Key:
[1] = NCI Yeast Anticancer Drug Screen. Data for the rad52 strain (AID 147);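 further: 0% = growth of vehicle-treated control cultures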; settings: S. cerevisiae rad52 mutant growth inhibition, active compounds read high
Procedure, shortened: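 Measured: yeast growth inhibition. System: strain with a defined DNA damage repair alteration. Reference: vehicle-treated control cultures.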

[2] = NCI Yeast Anticancer Drug Screen. Data for the wt1 strain (AID 149);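 further: 0% = growth of vehicle-treated wt1 cultures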; settings: S. cerevisiae wt1 strain (SPY 50644) growth inhibition, active compounds read high
Procedure, shortened: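 Readout: yeast growth inhibition, normalised to vehicle controls, in the wt1 strain exposed to test compounds.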

[3] = NCI Yeast Anticancer Drug Screen. Data for the rad50EPP+ strain (AID 151);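 further: 0% = growth of vehicle-treated control cultures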; settings: S. cerevisiae rad50 mutant strain, active compounds read high
Procedure, shortened: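 One strain with a rad50 alteration (rad50EPP+) was compound-treated, its growth then compared to that of vehicle controls.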

[4] = NCI Yeast Anticancer Drug Screen. Data for the rad50 strain (AID 155);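 further: 0% = growth of vehicle-only cultures of the same strain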; settings: S. cerevisiae rad50 strain growth inhibition, active compounds read high
Procedure, shortened: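 Compounds were tested on a yeast strain with an engineered DNA damage repair alteration; the reported value is growth inhibition normalised to vehicle treatment.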

[5] = NCI Yeast Anticancer Drug Screen. Data for the mec2-1 strain (AID 157); settings: S. cerevisiae mec2-1 strain, active compounds read high
Procedure, shortened: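 Test agents were screened against the mec2-1 yeast strain, with defined DNA repair or cell cycle alteration. Growth was scored as inhibition against vehicle-only controls.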

[6] = NCI Yeast Anticancer Drug Screen. Data for the rad14 strain (AID 159);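 further: 0% = growth of vehicle-treated control cultures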; settings: S. cerevisiae rad14 strain growth inhibition, active compounds read high
Procedure, shortened: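 Compound-treated yeast with a defined DNA-repair lesion; growth inhibition normalised to vehicle-treated cultures.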

[7] = NCI Yeast Anticancer Drug Screen. Data for the sgs1 mgt1 strain (AID 161);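 further: 0% = growth of cultures given vehicle only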; settings: S. cerevisiae sgs1 mgt1 strain, active compounds read high
Procedure, shortened: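 Inhibition of yeast growth, normalised to vehicle-treated controls, is reported for a strain bearing genetic alterations in DNA damage repair.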

[8] = NCI Yeast Anticancer Drug Screen. Data for the CLN2oe strain (AID 163);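 further: 0% = growth of vehicle-only control cultures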; settings: S. cerevisiae CLN2oe strain, active compounds read high
Procedure, shortened: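 Here, growth inhibition in a cell-cycle-altered yeast strain after compound exposure was quantified against vehicle control growth.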

[9] = NCI Yeast Anticancer Drug Screen. Data for the cln2 rad14 strain (AID 165);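 further: 0% = growth equal to vehicle treated cultures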; settings: S. cerevisiae cln2 rad14 strain, active compounds read high
Procedure, shortened: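 Growth of compound-exposed yeast (cln2 rad14 genotype) measured and expressed as inhibition relative to vehicle.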

[10] = NCI Yeast Anticancer Drug Screen. Data for the bub3 strain (AID 167); settings: S. cerevisiae bub3 mutant strain, active compounds read high
Procedure, shortened: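 Growth of a checkpoint-deficient yeast mutant is measured after compound exposure. Values represent inhibition relative to vehicle.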

[11] = NCI Yeast Anticancer Drug Screen. Data for the wt2 strain (AID 169);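 further: 0% = growth of vehicle-treated yeast cultures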; settings: S. cerevisiae wt2 strain growth inhibition, active compounds read high
Procedure, shortened: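 Genetically defined yeast strains from a DNA-repair/cell-cycle panel were used. Compound-exposed yeast growth was measured, and the inhibition was calculated relative to vehicle treatment.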

[12] = NCI Yeast Anticancer Drug Screen. Data for the mlh1 strain (AID 171);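 further: 0% = growth of vehicle-treated control cultures of the same strain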; settings: S. cerevisiae mlh1 strain growth inhibition, active compounds read high
Procedure, shortened: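 Here the genetically defined yeast mutant is grown with each compound, and the extent to which its growth falls below that of vehicle-exposed cells is reported.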

[13] = NCI Yeast Anticancer Drug Screen. Data for the sgs1 strain (AID 173);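 further: 0% = growth of vehicle-only control cultures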; settings: S. cerevisiae sgs1 mutant, active compounds read high
Procedure, shortened: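 Relative growth inhibition, referenced to vehicle, was determined in a yeast strain with a defined alteration affecting DNA damage repair or cell cycle control after compound exposure.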

[14] = NCI Yeast Anticancer Drug Screen. Data for the mlh1 rad18 strain (AID 175); settings: S. cerevisiae mlh1 rad18 strain growth inhibition, active compounds read high
Procedure, shortened: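 In this whole-cell yeast screen, a strain with altered DNA damage repair is challenged with compound, and its growth is measured against matched vehicle-treated controls.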

[15] = NCI Yeast Anticancer Drug Screen. Data for the rad18 strain (AID 177); settings: S. cerevisiae rad18 mutant growth inhibition, active compounds read high
Procedure, shortened: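 Screen uses a yeast strain with a defined lesion in DNA damage repair; compound effect is read as loss of growth compared to untreated vehicle cultures.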

[16] = at 5.0 µM (retest, dose inferred, filed as 0.5)
[17] = at 50.0 µM (retest, dose inferred, filed as 5.0)

## CC1=CCCC2C1(C)CCC(C)C2(C)Cc1cc(O)ccc1O (stereo not drawn)
[1]; at 1.2 µM
  growth inhibition: 12%
[1]; at 3.7 µM
  growth inhibition: 31%
[1]; at 11.0 µM
  growth inhibition: 70% (active)
[1]; at 33.0 µM
  growth inhibition: 98% (active)
[1]; at 100.0 µM
  growth inhibition: 93% (active)
[2]; at 1.2 µM
  growth inhibition: -5%
[2]; at 3.7 µM
  growth inhibition: 13%
[2]; at 11.0 µM
  growth inhibition: 31%
[2]; at 33.0 µM
  growth inhibition: 98% (active)
[2]; at 100.0 µM
  growth inhibition: 96% (active)
[3]; at 1.2 µM
  growth inhibition: -6%
[3]; at 3.7 µM
  growth inhibition: 39%
[3]; at 11.0 µM
  growth inhibition: 69%
[3]; at 33.0 µM
  growth inhibition: 86% (active)
[3]; at 100.0 µM
  growth inhibition: 88% (active)
[4]; at 1.2 µM
  growth inhibition: -3%
[4]; at 3.7 µM
  growth inhibition: 19%
[4]; [16]
  growth inhibition: 22%
[4]; at 11.0 µM
  growth inhibition: 51%
[4]; at 33.0 µM
  growth inhibition: 98% (active)
[4]; [17]
  growth inhibition: 96% (active)
[4]; at 50.0 µM
  growth inhibition: 88.9% (active)
[4]; at 100.0 µM
  growth inhibition: 93% (active)
[5]; at 1.2 µM
  growth inhibition: 5%
[5]; at 3.7 µM
  growth inhibition: 17%
[5]; [16]
  growth inhibition: 46%
[5]; at 11.0 µM
  growth inhibition: 45%
[5]; at 33.0 µM
  growth inhibition: 99% (active)
[5]; [17]
  growth inhibition: 97% (active)
[5]; at 50.0 µM
  growth inhibition: 90.6% (active)
[5]; at 100.0 µM
  growth inhibition: 95% (active)
[6]; at 1.2 µM
  growth inhibition: 15%
[6]; at 3.7 µM
  growth inhibition: 15%
[6]; at 11.0 µM
  growth inhibition: 35%
[6]; at 33.0 µM
  growth inhibition: 98% (active)
[6]; at 100.0 µM
  growth inhibition: 94% (active)
[7]; [16]
  growth inhibition: 39%
[7]; [17]
  growth inhibition: 97% (active)
[7]; at 50.0 µM
  growth inhibition: 90.5% (active)
[8]; at 1.2 µM
  growth inhibition: -73%
[8]; at 3.7 µM
  growth inhibition: -57%
[8]; at 11.0 µM
  growth inhibition: -91%
[8]; at 33.0 µM
  growth inhibition: 97% (active)
[8]; at 100.0 µM
  growth inhibition: 87% (active)
[9]; [16]
  growth inhibition: 10%
[9]; [17]
  growth inhibition: 97% (active)
[9]; at 50.0 µM
  growth inhibition: 88.5% (active)
[10]; at 1.2 µM
  growth inhibition: 9%
[10]; at 3.7 µM
  growth inhibition: 18%
[10]; [16]
  growth inhibition: 44%
[10]; at 11.0 µM
  growth inhibition: 60%
[10]; at 33.0 µM
  growth inhibition: 99% (active)
[10]; [17]
  growth inhibition: 96% (active)
[10]; at 50.0 µM
  growth inhibition: 88.6% (active)
[10]; at 100.0 µM
  growth inhibition: 93% (active)
[11]; at 1.2 µM
  growth inhibition: -28%
[11]; at 3.7 µM
  growth inhibition: -7%
[11]; at 11.0 µM
  growth inhibition: 98% (active)
[11]; at 33.0 µM
  growth inhibition: 97% (active)
[11]; at 100.0 µM
  growth inhibition: 89% (active)
[12]; at 1.2 µM
  growth inhibition: -1%
[12]; at 3.7 µM
  growth inhibition: 19%
[12]; at 11.0 µM
  growth inhibition: 38%
[12]; at 33.0 µM
  growth inhibition: 98% (active)
[12]; at 100.0 µM
  growth inhibition: 94% (active)
[13]; at 1.2 µM
  growth inhibition: 4%
[13]; at 3.7 µM
  growth inhibition: 31%
[13]; at 11.0 µM
  growth inhibition: 79% (active)
[13]; at 33.0 µM
  growth inhibition: 99% (active)
[13]; at 100.0 µM
  growth inhibition: 95% (active)
[14]; [16]
  growth inhibition: 83% (active)
[14]; [17]
  growth inhibition: 93% (active)
[14]; at 50.0 µM
  growth inhibition: 88% (active)
[15]; at 1.2 µM
  growth inhibition: 1%
[15]; at 3.7 µM
  growth inhibition: 24%
[15]; at 11.0 µM
  growth inhibition: 66%
[15]; at 33.0 µM
  growth inhibition: 98% (active)
[15]; at 100.0 µM
  growth inhibition: 94% (active)
